Drawing on article PMC7862700, “An all-to-all approach to the identification of sequence-specific readers for epigenetic DNA modifications on cytosine”, this text covers binding signal for seven sequences.

What all share (experiment): DAPPL (digital affinity profiling via proximity ligation, sequencing); 10 mM Tris-HCl pH 7.5, 50 mM NaCl, 1 mM DTT, 4% glycerol, room temperature, 30 min; GST-TFs on glutathione beads, 16-mer random dsDNA library, 0.1% formaldehyde crosslink after washing; high values mean tight binding
What all share (details): protein: recombinant; tags: N-terminal GST; dsDNA, one strand shown

One test addresses T1, ERF (Homo sapiens, UniProt P50548 1-548).
T1 sequence: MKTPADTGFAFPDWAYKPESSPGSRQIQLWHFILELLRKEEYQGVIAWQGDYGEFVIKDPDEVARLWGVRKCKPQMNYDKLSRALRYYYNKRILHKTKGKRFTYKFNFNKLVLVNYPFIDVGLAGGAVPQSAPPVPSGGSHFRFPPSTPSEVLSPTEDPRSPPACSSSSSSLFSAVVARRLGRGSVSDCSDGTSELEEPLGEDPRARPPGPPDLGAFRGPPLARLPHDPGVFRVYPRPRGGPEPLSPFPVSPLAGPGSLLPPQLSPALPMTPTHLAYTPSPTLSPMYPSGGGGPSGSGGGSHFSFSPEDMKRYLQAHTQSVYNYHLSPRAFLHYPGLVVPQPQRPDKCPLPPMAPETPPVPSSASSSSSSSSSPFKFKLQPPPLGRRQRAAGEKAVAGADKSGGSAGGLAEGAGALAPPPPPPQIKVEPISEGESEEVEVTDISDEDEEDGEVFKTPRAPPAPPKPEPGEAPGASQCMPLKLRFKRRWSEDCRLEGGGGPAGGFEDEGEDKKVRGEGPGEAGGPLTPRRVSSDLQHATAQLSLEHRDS
In outline:
(§1)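 Yeast served to express human transcription factors as GST fusions, which were then captured on glutathione beads and labelled with DNA barcodes. Pooled with a tag-only sample, they were incubated with 200 nmole of a 16-mer random double-stranded DNA library for 30 min at room temperature in Tris/NaCl/DTT/glycerol buffer, washed, crosslinked with 0.1% formaldehyde, ligated by proximity, amplified by PCR and sequenced. Dividing each hexamer's read frequency for a factor by its frequency for the tag-only sample gives the binding signal.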

In the next test the target is T2, ETV3L (Homo sapiens, UniProt Q6ZN32 1-361).
T2 sequence: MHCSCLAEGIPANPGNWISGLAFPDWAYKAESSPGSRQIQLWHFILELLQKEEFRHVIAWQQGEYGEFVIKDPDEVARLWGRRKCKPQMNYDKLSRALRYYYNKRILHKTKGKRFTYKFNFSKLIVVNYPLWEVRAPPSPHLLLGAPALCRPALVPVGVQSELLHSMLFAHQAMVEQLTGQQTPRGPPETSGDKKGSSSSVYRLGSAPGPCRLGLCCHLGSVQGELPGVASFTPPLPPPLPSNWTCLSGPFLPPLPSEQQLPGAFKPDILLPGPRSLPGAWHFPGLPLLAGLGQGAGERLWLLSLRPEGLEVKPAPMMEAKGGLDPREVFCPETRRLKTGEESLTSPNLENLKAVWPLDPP
Summed up: as §1

Another test deals with T3, ETS2 (Homo sapiens, UniProt P15036 1-469).
T3 sequence: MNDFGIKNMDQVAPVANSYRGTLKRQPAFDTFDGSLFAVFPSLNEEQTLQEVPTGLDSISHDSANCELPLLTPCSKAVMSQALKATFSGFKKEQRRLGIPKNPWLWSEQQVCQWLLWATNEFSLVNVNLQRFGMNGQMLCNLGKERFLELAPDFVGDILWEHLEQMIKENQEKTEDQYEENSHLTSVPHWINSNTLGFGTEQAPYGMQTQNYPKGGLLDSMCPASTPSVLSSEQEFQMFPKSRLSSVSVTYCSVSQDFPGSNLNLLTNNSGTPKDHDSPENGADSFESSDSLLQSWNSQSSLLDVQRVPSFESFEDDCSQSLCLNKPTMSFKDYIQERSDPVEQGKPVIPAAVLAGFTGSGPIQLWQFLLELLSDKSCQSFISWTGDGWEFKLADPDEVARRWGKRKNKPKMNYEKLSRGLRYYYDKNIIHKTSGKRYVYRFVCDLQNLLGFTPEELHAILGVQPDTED
In outline:
as §1

A further test concerns the target T4, SPDEF (Homo sapiens, UniProt O95238 1-335).
T4 sequence: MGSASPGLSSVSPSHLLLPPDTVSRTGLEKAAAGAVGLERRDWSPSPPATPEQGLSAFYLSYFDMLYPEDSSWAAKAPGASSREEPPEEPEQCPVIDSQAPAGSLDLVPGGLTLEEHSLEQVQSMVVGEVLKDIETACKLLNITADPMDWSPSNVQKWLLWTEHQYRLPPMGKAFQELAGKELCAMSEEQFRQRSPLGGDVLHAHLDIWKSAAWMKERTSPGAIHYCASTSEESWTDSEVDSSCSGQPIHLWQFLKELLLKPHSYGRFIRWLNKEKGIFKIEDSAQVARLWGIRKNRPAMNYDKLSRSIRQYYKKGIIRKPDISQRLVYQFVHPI
In outline:
as §1

The target of the next test is T5, ETV7 (Homo sapiens, UniProt Q9Y603 1-341).
T5 sequence: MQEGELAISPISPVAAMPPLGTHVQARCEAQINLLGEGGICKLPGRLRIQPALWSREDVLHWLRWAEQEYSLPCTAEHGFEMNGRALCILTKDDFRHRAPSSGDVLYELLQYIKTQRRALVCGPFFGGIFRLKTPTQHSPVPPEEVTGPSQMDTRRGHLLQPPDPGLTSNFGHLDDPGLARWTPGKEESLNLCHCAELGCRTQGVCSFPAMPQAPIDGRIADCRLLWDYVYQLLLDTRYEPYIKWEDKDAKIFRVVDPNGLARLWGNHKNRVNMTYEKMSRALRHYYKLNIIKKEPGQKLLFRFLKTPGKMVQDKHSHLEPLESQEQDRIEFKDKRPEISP
In outline: as §1

The target of a further test is T6, ELF5 (Homo sapiens, UniProt Q9UKW6-2 1-255).
T6 sequence: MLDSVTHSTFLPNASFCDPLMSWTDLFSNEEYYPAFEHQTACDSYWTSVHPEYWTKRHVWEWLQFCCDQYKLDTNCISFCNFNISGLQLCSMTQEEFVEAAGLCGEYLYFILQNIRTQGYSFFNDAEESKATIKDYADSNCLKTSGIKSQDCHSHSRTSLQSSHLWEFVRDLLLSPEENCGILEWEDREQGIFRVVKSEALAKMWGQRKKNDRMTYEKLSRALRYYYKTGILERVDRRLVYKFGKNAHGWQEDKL
Summed up:
as §1

Another test addresses T7, ETV3 (Homo sapiens, UniProt P41162-2 1-143).
T7 sequence: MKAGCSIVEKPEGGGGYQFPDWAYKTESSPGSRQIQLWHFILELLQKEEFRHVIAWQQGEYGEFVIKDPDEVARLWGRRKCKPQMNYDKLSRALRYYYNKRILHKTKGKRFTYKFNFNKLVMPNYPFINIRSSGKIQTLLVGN
Summed up: as §1

The target in another test is ETV6 (Homo sapiens, UniProt P41212 1-452). In outline:
as §1

Sequence of ETV6 (P41212 whole entry): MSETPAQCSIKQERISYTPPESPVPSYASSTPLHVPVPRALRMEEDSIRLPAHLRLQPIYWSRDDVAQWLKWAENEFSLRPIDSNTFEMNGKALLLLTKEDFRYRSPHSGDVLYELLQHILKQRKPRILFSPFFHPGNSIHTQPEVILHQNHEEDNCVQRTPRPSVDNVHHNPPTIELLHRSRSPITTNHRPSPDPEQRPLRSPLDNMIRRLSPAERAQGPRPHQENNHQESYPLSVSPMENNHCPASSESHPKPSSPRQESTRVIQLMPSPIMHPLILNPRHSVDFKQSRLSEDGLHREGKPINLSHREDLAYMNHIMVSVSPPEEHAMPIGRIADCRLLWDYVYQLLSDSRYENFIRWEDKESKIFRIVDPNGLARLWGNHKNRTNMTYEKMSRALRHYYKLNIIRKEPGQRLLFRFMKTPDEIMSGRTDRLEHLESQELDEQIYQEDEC

CCACGC: the binding signal with ERF was 1.12 fold enrichment (6-mer frequency, TF over GST control); in the test with ETV3L it was 1.17 fold enrichment (6-mer frequency, TF over GST control); in the test with ETS2, 1.24 fold enrichment (6-mer frequency, TF over GST control); with SPDEF it was 1.17 fold enrichment (6-mer frequency, TF over GST control); with ETV7, 1.15 fold enrichment (6-mer frequency, TF over GST control); with ELF5, 1.11 fold enrichment (6-mer frequency, TF over GST control). In addition, the binding signal with ETV3 is 1.16 fold enrichment (6-mer frequency, TF over GST control); with ETV6, 1.15 fold enrichment (6-mer frequency, TF over GST control).

AACACG: the binding signal is 1.14 fold enrichment (6-mer frequency, TF over GST control) with ERF; 1.15 fold enrichment (6-mer frequency, TF over GST control) with ETV3L; 1.25 fold enrichment (6-mer frequency, TF over GST control) with ETS2; 1.22 fold enrichment (6-mer frequency, TF over GST control) with SPDEF; 1.13 fold enrichment (6-mer frequency, TF over GST control) with ETV7; 1.22 fold enrichment (6-mer frequency, TF over GST control) with ELF5. The binding signal in the test with ETV3 is 1.3 fold enrichment (6-mer frequency, TF over GST control); with ETV6, 1.23 fold enrichment (6-mer frequency, TF over GST control).

On to CGATAA, for which the binding signal with ERF was 1.11 fold enrichment (6-mer frequency, TF over GST control); with ETV3L, 1.09 fold enrichment (6-mer frequency, TF over GST control); with ETS2, 1.14 fold enrichment (6-mer frequency, TF over GST control); with SPDEF, 1.02 fold enrichment (6-mer frequency, TF over GST control); with ETV7 it was 1.08 fold enrichment (6-mer frequency, TF over GST control); with ELF5 it was 1.03 fold enrichment (6-mer frequency, TF over GST control). Moreover, the binding signal with ETV3 was 1.06 fold enrichment (6-mer frequency, TF over GST control); with ETV6, 1.09 fold enrichment (6-mer frequency, TF over GST control).

For CGACCA, the binding signal with ERF was 1.19 fold enrichment (6-mer frequency, TF over GST control); in the test with ETV3L, 1.33 fold enrichment (6-mer frequency, TF over GST control); with ETS2 it was 1.29 fold enrichment (6-mer frequency, TF over GST control); with SPDEF, 1.24 fold enrichment (6-mer frequency, TF over GST control); with ETV7, 1.16 fold enrichment (6-mer frequency, TF over GST control); in the test with ELF5 it was 1.2 fold enrichment (6-mer frequency, TF over GST control). For the same sequence, the binding signal with ETV3 is 1.2 fold enrichment (6-mer frequency, TF over GST control); in the test with ETV6, 1.33 fold enrichment (6-mer frequency, TF over GST control).

For TGCACC, the binding signal was 1.21 fold enrichment (6-mer frequency, TF over GST control) with ERF; 1.21 fold enrichment (6-mer frequency, TF over GST control) with ETV3L; 1.08 fold enrichment (6-mer frequency, TF over GST control) with ETS2; 1.2 fold enrichment (6-mer frequency, TF over GST control) with SPDEF; 1.02 fold enrichment (6-mer frequency, TF over GST control) with ETV7; 1.16 fold enrichment (6-mer frequency, TF over GST control) with ELF5. The binding signal is 1.24 fold enrichment (6-mer frequency, TF over GST control) with ETV3 and 1.19 fold enrichment (6-mer frequency, TF over GST control) with ETV6.

For CCTCGG, the binding signal with ERF is 1.23 fold enrichment (6-mer frequency, TF over GST control); with ETV3L, 1.23 fold enrichment (6-mer frequency, TF over GST control); in the test with ETS2, 1.23 fold enrichment (6-mer frequency, TF over GST control); in the test with SPDEF, 1.04 fold enrichment (6-mer frequency, TF over GST control); with ETV7, 1.11 fold enrichment (6-mer frequency, TF over GST control); with ELF5 it was 1.2 fold enrichment (6-mer frequency, TF over GST control). In addition, the binding signal with ETV3 was 1.05 fold enrichment (6-mer frequency, TF over GST control); with ETV6, 1.24 fold enrichment (6-mer frequency, TF over GST control).

With AAACTG, the binding signal in the test with ERF is 1.03 fold enrichment (6-mer frequency, TF over GST control); with ETV3L, 1.08 fold enrichment (6-mer frequency, TF over GST control); in the test with ETS2, 1.08 fold enrichment (6-mer frequency, TF over GST control); with SPDEF it was 1.02 fold enrichment (6-mer frequency, TF over GST control); with ETV7, 1.13 fold enrichment (6-mer frequency, TF over GST control); with ELF5, 1.1 fold enrichment (6-mer frequency, TF over GST control). The binding signal in the test with ETV3 was 1.07 fold enrichment (6-mer frequency, TF over GST control); with ETV6 it was 1.12 fold enrichment (6-mer frequency, TF over GST control).
